Laboratory results as given in PubChem BioAssay AID1004 (SRMLSC, 2008).
Calls of active or inactive are those of the source.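 The calls were made as follows: active = viability at 10 µM of 29.74% or lower, 3 SD below the compound median; inactive = the rest.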

Assay: viability of HCT116 lacking mutant beta-catenin – cell-based, DP diverse set, validation, pilot screen (AID 1004)
Conditions: HCT116 (mutant beta-catenin deleted) viability, CellTiter-Glo, 60 h; at 10 µM; active compounds read low

Compound | viability
C[C@@H]1C[C@@H]([C@@H](C)CC2CC(=O)NC(=O)C2)C(=O)[C@@H](C)C1 | 27.8% (active)
Cc1c2oc3c(C)ccc(C(=O)N[C@@H]4C(=O)N[C@H](C(C)C)C(=O)N5CCC[C@H]5C(=O)N(C)CC(=O)N(C)[C@@H](C(C)C)C(=O)O[C@@H]4C)c3nc-2c(C(=O)N[C@@H]2C(=O)N[C@H](C(C)C)C(=O)N3CCC[C@H]3C(=O)N(C)CC(=O)N(C)[C@@H](C(C)C)C(=O)O[C@@H]2C)c(N)c1=O | 26% (active)
COc1ccc(CCN2CCC(Nc3nc4ccccc4n3Cc3ccc(F)cc3)CC2)cc1 | 44.6% (inactive)
COC(=O)Nc1nc2ccc(C(=O)c3cccs3)cc2[nH]1 | 38.8% (inactive)
C=C1C(=O)[C@]23[C@H](O)[C@H]1CC[C@H]2[C@@]12COC3(O)[C@H](O)[C@@H]1C(C)(C)CC[C@@H]2O | 88% (inactive)
CC1(COc2ccc(CC3SC(=O)NC3=O)cc2)CCCCC1 (configuration not stated) | 97% (inactive)
CC(=O)N1CCN(c2ccc(OC[C@H]3CO[C@](Cn4ccnc4)(c4ccc(Cl)cc4Cl)O3)cc2)CC1 | 76.8% (inactive)
COc1c(C)c2c(c(O)c1C/C=C(\C)CCC(=O)O)C(=O)OC2 | 49.1% (inactive)
C=CCc1ccc(O)c(-c2cc(CC=C)ccc2O)c1 | 99.2% (inactive)
CCN(CC)C(=S)SSC(=S)N(CC)CC | 76.5% (inactive)
O=C(c1ccc(F)cc1)C1CCN(CCn2c(=O)[nH]c3ccccc3c2=O)CC1 | 104% (inactive)
C[C@]12CC[C@@H]3c4ccc(O)cc4CC[C@H]3[C@@H]1CC[C@H]2O | 91.1% (inactive)
CN(C)c1ccc(/C=C2\C(=O)Nc3ccccc32)cc1 | 80.2% (inactive)
Cc1cc2c(C(C)C)c(O)c(O)c(C=O)c2c(O)c1-c1c(C)cc2c(C(C)C)c(O)c(O)c(C=O)c2c1O | 28.5% (active)
CCn1cc(C(=O)O)c(=O)c2ccc(C)nc21 | 94.8% (inactive)
NC(=O)c1cccc(N)c1 | 108% (inactive)
CNCCC(Oc1ccc(C(F)(F)F)cc1)c1ccccc1 (configuration not stated) | 94.1% (inactive)
